Compounds with a hit are over-represented: about 5.4% of the library has one in this group of screens.
PNC inhibitor: perinucleolar compartment assembly inhibition | PC3M PTB-GFP, PNC prevalence imaging, 16 h; active compounds read low | activity change (PNC), negative = inhibition, % at 10 µM | AID 2417 | 140,000 compounds, 3.1% hits;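 active = readout at or below -70, meaning at least 70% loss of cells showing the perinucleolar compartment, a nuclear body marking cancer cells; inconclusive = readout between -30 and a set limit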;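 also: plate controls were DMSO wells for no effect and camptothecin positive control wells for full effect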
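Read-out is percentage of cells bearing a perinucleolar compartment, from automated 20x imaging of fixed, Hoechst-stained PC3M PTB-GFP cells. Cells were seeded 4 h, then exposed 16 h to compound (23 nl of library stock) in duplicate plates.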
IMPase inh: IMPase inhibition in cells. P97697. CHO-M1 cells, IP1 accumulation, HTRF TR-FRET ratio. inhibition (IP1 accumulation), % at 46.1 µM. 120,000 tested, under 10 active. AID 901; active = well fitted curve in the direction sought with a large enough effect in the signal ratio, not every such curve was filed as active; inconclusive = small, poorly fitted or top-dose-only effect, or a change in a side signal; inactive = no such curve, though single readings can be large or run the other way; the % refers to the signal ratio;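 also: cells stimulated with carbachol in lithium chloride buffer; plate controls were DMSO basal wells for no effect and reference inhibitor wells for full effect; higher means more IMPase inhibition seen as more IP1 and lower FRET ratio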
Target sequence (P97697 whole entry, looked up): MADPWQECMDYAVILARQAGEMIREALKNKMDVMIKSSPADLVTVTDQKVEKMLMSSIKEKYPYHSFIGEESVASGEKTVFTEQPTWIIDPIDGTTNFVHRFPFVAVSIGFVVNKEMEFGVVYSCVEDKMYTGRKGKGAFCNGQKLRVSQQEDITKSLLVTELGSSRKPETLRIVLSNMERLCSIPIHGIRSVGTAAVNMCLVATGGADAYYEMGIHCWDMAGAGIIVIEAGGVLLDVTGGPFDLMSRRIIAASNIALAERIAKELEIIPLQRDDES
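Carbachol-driven Gq signalling in CHO-M1 cells (2000/well) generates IP1. Compounds that block IMPase raise IP1 and so reduce the FRET signal from Eu-anti-IP1 and d2-IP1 after a 10 min room-temperature lysis.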
HPGD block: inhibitors of human 15-hydroxyprostaglandin dehydrogenase (HPGD) | P15428 | purified HPGD, NADH fluorescence kinetic, PGE2 substrate | Potency, µM, for the others: at the highest dose activity change, negative = inhibition, most hits filed as inhibitors | 150,000 compounds, 4.3% hits | AID 894; active = well fitted inhibition curve with a large enough effect, not every such curve was filed as active; inconclusive = small, poorly fitted or top-dose-only effect, or another doubt; inactive = no such curve, though single readings can be large or run the other way; also: potency is read from the fitted curve at half-maximal effect
Target sequence (P15428 whole entry, looked up): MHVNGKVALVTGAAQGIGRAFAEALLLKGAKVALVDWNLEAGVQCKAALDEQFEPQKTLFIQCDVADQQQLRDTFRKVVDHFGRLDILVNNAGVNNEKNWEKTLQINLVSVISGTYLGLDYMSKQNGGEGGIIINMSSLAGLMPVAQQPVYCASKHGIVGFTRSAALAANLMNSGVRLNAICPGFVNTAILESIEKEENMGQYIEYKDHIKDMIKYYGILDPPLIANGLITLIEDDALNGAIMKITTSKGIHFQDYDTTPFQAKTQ
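20 nM HPGD preincubated 15 min at room temperature with compound in 50 mM Tris-HCl pH 8, 0.01% Tween 20. Started with 1 mM NAD+ and 30 uM prostaglandin E2; NADH fluorescence (360/450 nm) read 5 times over 30-s intervals, last minus first.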
ALOX15B inhib: 15-hLO-2 (ALOX15B) enzyme inhibition | purified 15hLO-2, xylenol orange hydroperoxide absorbance | Potency, µM (doses to about 57.1 µM), inactives show at the highest dose activity change, negative = inhibition, actives largely listed as inhibitors | O15296 | 110,000 compounds, 0.56% hits; also: potency is read from the fitted curve at half-maximal effect; nearly all actives have a fitted effect of over 60% in size
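Purified human 15hLO-2 (50 nM final) preincubated with compounds 15 min at room temperature in 25 mM Hepes pH 7.5, 0.01% Triton X-100, then 45 uM arachidonic acid added for 90 min; hydroperoxide detected via ferrous/xylenol orange, 573/405 nm absorbance ratio.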
12-hLO inh: inhibitors of human 12-lipoxygenase (ALOX12) | P18054 | purified 12-hLO, xylenol orange hydroperoxide absorbance | Potency, µM (titrated, usually from 57.1 µM), for inactives: at the highest dose activity change, negative = inhibition, actives largely listed as inhibitors | 150,000 compounds, 0.12% hits; also: potency is read from the fitted curve at half-maximal effect; nearly all actives have a fitted effect of over 55% in size
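Lipoxygenase turnover measured by absorbance at 573 and 405 nm after Fe-XO development. Human 12hLO 150 nM, arachidonate 40 uM, pH 7.0 Hepes buffer with detergent; 15 min compound preincubation, 30 min reaction.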
IMPase Li cell: cell-permeable IMPase inhibitors with lithium potentiation; CHO-M1 cells, IP1 TR-FRET (IP-One), carbachol + lithium; Potency, µM (series often up to 59.4 µM), without a hit: top-dose activity, negative = IMPase inhibition, actives largely listed as inhibitors; 210,000 compounds, 0.35% hits; AID 1457;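 also: IP1 builds up when IMPase is blocked and the TR-FRET signal falls; potency is read from the fitted curve at half-maximal effect; plate controls were basal vehicle for no effect and high inhibitor control for full effect; nearly all actives have a fitted effect of over 50% in size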
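CHO cells stably expressing M1 receptor (2000/well, cultured 16–30 h) treated 30 min at 37C with compound plus low lithium. Cytosolic IP1 by TR-FRET (665/620 ratio and 620 channel) after 10 min lysis; AC50 by Hill fit.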
Numbers without * were called inactive; ? = inconclusive; nt = no result given; [ ] = another dose, or the depositor's remark. Unless noted, calls follow the shape of the dose curve; as a rule, active = well fitted curve in the direction sought with a large enough effect; inconclusive = small, poorly fitted or top-dose-only effect, or another doubt; inactive = no such curve, though single readings can be large; an effect the other way counts as inactive or inconclusive. Unless noted, % is scaled to controls: 0 for no effect and ±100 for the full control effect.

SMILES	PNC inhibitor	IMPase inh	HPGD block	ALOX15B inhib	12-hLO inh	IMPase Li cell
COc1ccc(N(C(=O)COc2ccccc2OC)S(=O)(=O)c2ccc(Cl)cc2)cc1	nt	-8	nt	nt	nt	nt
S=C(c1ccc(Cl)cc1)N1CCN(Cc2ccccc2)CC1	nt	nt	nt	nt	nt	11%
COc1ccccc1NC(=O)CSc1nc(O)c(C/C=C/c2ccccc2)c(=O)[nH]1	nt	12	nt	nt	nt	nt
CCN(CC)C(=O)c1sc(NC(=O)c2ccc(C)c([N+](=O)[O-])c2)c(C#N)c1C	?	4	28µM*	2%	0%	6%[38.3 µM]
O=C(Cc1cccc2ccccc12)Nc1ccc(-c2cc3ccccc3oc2=O)cc1	-83*	3[1.84 µM]	?	-8%[11.4 µM]	1%	-17%[38.3 µM]
COc1ccc(OC)c(C2CC(=O)Nc3ccc4ccccc4c32)c1 (stereo not given)	nt	-5	nt	nt	nt	nt
COCC(=O)Nc1ccc(C(C)C)cc1	?	3	18µM*	-6%	-5%	55%[38.3 µM]
CCc1nnc(NS(=O)(=O)c2ccc(N=Cc3c(C)[nH]n(-c4cccc(Cl)c4)c3=O)cc2)s1	?	-7	13µM*	nt	22%	9%
CC1(C)[C@@H](CC(=O)O)CCC[C@@H]1CC(=O)O	nt	nt	-2%	-3%[11.4 µM]	0%[11.4 µM]	-3%
CS(=O)(=O)Nc1cccc(-c2ccc3ncnc(NCc4cccs4)c3c2)c1	nt	nt	nt	52%	nt	11%
C=CCn1c(NCCO)nc2sc3c(c2c1=O)CCC3	-114*	0	-7%	-1%	-6%	12%[38.3 µM]
CC(=O)N1CCC(N(CCN2CCOCC2)C(=S)Nc2ccccc2C)CC1	-112*	nt	-3%	nt	-3%	-6%
Cc1cc(NS(=O)(=O)c2ccc(Nc3nc(-c4ccc(O)cc4)cs3)cc2)no1	?	-2	20µM*	nt	-17%	17%
CN(Cc1ccccc1)C(=O)c1ccc2c(c1)OCO2	43	-16	14µM*	nt	-2%	9%
Cc1cc(C)n(S(=O)(=O)c2ccc(C(C)(C)C)cc2)n1	?	0	20µM*	4%[2.29 µM]	-4%	2%[38.3 µM]
CC(=O)c1nc(N2C(=O)CC(Cc3ccccc3)C2=O)sc1C (stereo not given)	14	nt	28µM*	nt	-5%	?
COc1ccc(CC(=S)N2CCOCC2)cc1OC	65	-4	-8%	-4%	4%	-3%[38.3 µM]
Cc1nn(-c2ccccc2)c(C)c1NC(=O)COc1ccc(C#N)cc1	-80*	nt	-8%	nt	1%	-4%
COc1ccc(C(=O)NNC(=O)C(C)NC(=O)c2ccccc2NC(=O)c2ccco2)cc1 (stereo not given)	-93*	4	-15%	nt	6%	-5%
Cc1cccc(N(C(=O)Nc2ccc(Cl)cc2)C2=NCC(C)S2)n1 (stereo not given)	nt	nt	nt	nt	nt	6%
COc1cc2c(cc1OC)C1N(CC2)C(=O)CCC12C(=O)CCCC2=O (stereo not given)	nt	nt	?	nt	nt	-2%
Cc1ccc(NC2=C(NC(=O)c3ccccc3)C(=O)c3ccccc3C2=O)cc1Cl	-22	19	20µM*	nt	-2%	14%
Cn1nccc1/C=C(/C#N)S(=O)(=O)c1ccccc1	?	5	-1%	-10%	2%	16%[38.3 µM]
COC(=O)C(C)N(C(=O)c1cccc2ccccc12)c1c(C)cccc1C (stereo not given)	43	11	2%	-9%	-6%	32%[38.3 µM]
COc1ncc2nc(-c3cn(C)c4ccccc34)c(=O)n(CCc3ccccc3)c2n1	nt	nt	nt	-8%	nt	-11%
SMILES	PNC inhibitor	IMPase inh	HPGD block	ALOX15B inhib	12-hLO inh	IMPase Li cell
O=C(CSc1nc(Nc2ccccc2)nc(N2CCOCC2)n1)N1CCc2ccccc21	-117*	?	-8%	33%	11%	20%[38.3 µM]
CSc1ccccc1C(=O)NC1CCCC1	-9	6	20µM*	0%	5%	23%[38.3 µM]
CN(C)c1nc(SCCOC(=O)COc2ccc(Cl)cc2Cl)nc(N(C)C)n1	29	3	16µM*	17%	-9%	0%[38.3 µM]
CN1CCN(c2ncc3nc(-c4cccs4)c(=O)n(C[C@H]4CCCO4)c3n2)CC1	nt	nt	?	4%	-11%	0%
COc1ccccc1NC(=O)C1=C(C)Nc2nc(-c3ccco3)nn2C1c1ccccc1F (stereo not given)	nt	4	nt	nt	nt	nt
C/C(=N/S(=O)(=O)c1ccc(Cl)c(Cl)c1)OCC(C)(C)C	nt	nt	-6%	-5%[11.4 µM]	3%[11.4 µM]	3%
CC(C)CCNC(=O)CN(CC1CCCO1)C(=O)CCC(=O)Nc1ccccn1 (stereo not given)	25	5	-12%	-4%	6%	11%[38.3 µM]
COc1ccccc1N=Cc1nc(-c2ccccc2)oc1OC(C)=O	?	6	?	nt	-5%	27%
CCc1nnc(NC(=O)CSc2nc(-c3ccccc3)cc(-c3ccc(F)cc3)c2C#N)s1	24	-6	-19%	-15%	-1%	10µM*
NC(=O)c1c(N)sc2c1CCCC2	16	-5	32µM*	?	-25%	4%[38.3 µM]
O=C(NC(NC(=S)Nc1ccccc1)C(Cl)(Cl)Cl)c1cccc(Cl)c1 (stereo not given)	8	7	-8%	25µM*	?	9%[38.3 µM]
CCCC/C(=N\NC(=O)c1ccc(Br)o1)c1ccccc1	-114*	nt	-3%	nt	1%	11%
COc1cccc(Cn2c(=O)cnc3cnc(Nc4ccccc4)nc32)c1	nt	nt	nt	?	nt	12%
S=C1SCN(C2CCCCCCCCCCC2)CN1C1CCCCCCCCCCC1	nt	nt	-5%	-3%[11.4 µM]	2%[11.4 µM]	19%
CCN(CC)CC(=O)Nc1ccc(C)cc1Br	12	3	16µM*	0%	0%	25%[38.3 µM]
Cc1cc(NC(=O)CSc2ccc3nnc(-c4cccs4)n3n2)no1	-106*	-3	-13%	-3%	-2%	-6%[38.3 µM]
COc1ccc(C(=O)c2sc3nc(C)cc(-c4cccs4)c3c2N)cc1	?	nt	-21%	nt	-8%	-19%
Cc1ccccc1C(=O)NCCSc1ccccc1	?	3	20µM*	-1%	-2%	20%[38.3 µM]
O=C1c2ccccc2C(O)(O)[C@@]1(O)[C@]1(O)C(=O)c2ccccc2C1(O)O	nt	nt	1%	-25%[11.4 µM]	-7%[11.4 µM]	3%
O=C(c1ccccc1Cl)N1CCCC(c2nc3c(nnn3Cc3ccccc3)c(=O)[nH]2)C1 (stereo not given)	15	9	16µM*	-10%	-7%	-7%[38.3 µM]
N=c1nc(N2CCCCC2)cc(N)n1O	-115*	5	-5%	11%	0%	4%
Cc1ccc(-c2nc3ncccc3o2)cc1NC(=O)COc1ccc(C(C)C)cc1	nt	-1	nt	nt	nt	nt
Cc1ccccc1-c1cncnc1NCc1cccnc1	nt	nt	nt	?	nt	11%
Cc1ccc(O)c(C(CC(=O)NCc2cccnc2)c2ccccc2)c1 (stereo not given)	nt	nt	nt	nt	nt	7%
COc1ccc(S(=O)(=O)NC(C)(C)C)cc1-c1nnc2c3ccccc3c(C)nn12	36	7	-29%	-4%	4%	24%[38.3 µM]

Bioassay records as filed in PubChem BioAssay.
